# Test results published in the supplement of paper PMC3545927.
# This is one part of the list. How many sequences the whole screen found active is unknown.
# Biological target: furin, P09958
# Assay: furin cleavage Z-score vs untreated control; higher = more cleavage, active = 3.5 or more, inactive = 1 or less, 8 variable residues between constant flanks
# Experimental: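 Multiplexed peptide-cDNA fusion cleavage assay. 8-mer variable peptides flanked by constant Cys-Ala (N-term) and Ala-Gly-Asn-Ala-Ser-Ala-Ser-Ala (C-term) and conjugated to a cDNA oligonucleotide were bead-immobilised via the N-terminus. They were treated with purified furin at a 1:10 enzyme:substrate ratio in 50 mM HEPES pH 7.5, 1 mM CaCl2, 100 mM NaCl for 7.5, 15 or 30 min. Released cDNA was counted by next-generation sequencing, and log counts versus no-furin controls were lowess-adjusted and converted to robust Z-scores.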
# Sequence of furin, P09958 (P09958 whole entry): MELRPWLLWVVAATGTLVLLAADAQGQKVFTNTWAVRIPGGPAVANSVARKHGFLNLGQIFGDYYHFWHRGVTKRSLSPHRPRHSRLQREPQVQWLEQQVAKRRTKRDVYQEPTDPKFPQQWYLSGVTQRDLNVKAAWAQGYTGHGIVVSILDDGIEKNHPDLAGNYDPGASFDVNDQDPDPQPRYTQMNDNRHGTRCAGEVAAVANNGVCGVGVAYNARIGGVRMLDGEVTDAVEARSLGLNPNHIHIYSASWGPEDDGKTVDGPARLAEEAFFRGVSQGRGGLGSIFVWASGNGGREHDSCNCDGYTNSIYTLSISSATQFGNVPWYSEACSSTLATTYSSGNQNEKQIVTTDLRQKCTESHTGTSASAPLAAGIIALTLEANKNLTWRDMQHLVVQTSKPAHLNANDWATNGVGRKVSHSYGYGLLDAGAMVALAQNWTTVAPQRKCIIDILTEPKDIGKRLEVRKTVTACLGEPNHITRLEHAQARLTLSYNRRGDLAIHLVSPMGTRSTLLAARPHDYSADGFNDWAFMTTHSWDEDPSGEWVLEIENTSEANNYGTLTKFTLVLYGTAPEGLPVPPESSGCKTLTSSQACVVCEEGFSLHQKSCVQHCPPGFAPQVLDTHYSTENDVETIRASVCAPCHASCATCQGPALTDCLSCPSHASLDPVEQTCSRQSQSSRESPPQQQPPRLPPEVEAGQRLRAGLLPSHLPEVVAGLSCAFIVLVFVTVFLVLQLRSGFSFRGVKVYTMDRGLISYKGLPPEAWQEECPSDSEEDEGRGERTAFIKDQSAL
Sequence,furin cleavage Z-score (7.5 min),furin cleavage Z-score (15 min),furin cleavage Z-score (30 min)
CAYVGGPLTNAGNASASA [HC1501],-0.238 (inactive),-0.463 (inactive),-0.523 (inactive)
CAQRVEFLVQAGNASASA [HC1470],-0.81 (inactive),1.84,0.832 (inactive)
CAARGSPPSVAGNASASA [HC1256],0.929 (inactive),-0.707 (inactive),1.93
CAETITLPQDAGNASASA [HC897],-1.02 (inactive),0.648 (inactive),-1.05 (inactive)
CAHVVTSTWVAGNASASA [HC2155],-1.33 (inactive),0.00684 (inactive),-0.368 (inactive)
CASTACSAHLAGNASASA [HC2503],0.199 (inactive),1.42,-0.356 (inactive)
CARMAWDMMMAGNASASA [HC319],-0.311 (inactive),-0.626 (inactive),-0.966 (inactive)
CATLPALSTGAGNASASA [HC501],-1.14 (inactive),0.758 (inactive),-0.483 (inactive)
CALKVPYFVRAGNASASA [HC614],-0.584 (inactive),0.223 (inactive),0.218 (inactive)
CAGWLLSPRGAGNASASA [HC208],0.27 (inactive),-1.63 (inactive),0.774 (inactive)
CAGAARLPRGAGNASASA [FS-777],0.571 (inactive),1.37,2.25
CAGASRSPRGAGNASASA [FS-237],3.32,4.49 (active),5.42 (active)
CADRSRTPRGAGNASASA [FS-759],3.99 (active),4.25 (active),4.12 (active)
CAPERRDVCWAGNASASA [FS-1677],-0.617 (inactive),-1.12 (inactive),0.841 (inactive)
CASRCGSGPWAGNASASA [HC458],-0.489 (inactive),-1.8 (inactive),-0.818 (inactive)
CALRRRQKRQAGNASASA [FS-1234],11.3 (active),12.6 (active),9.62 (active)
CAFPDRVKRNAGNASASA [FS-770],3.16,3.37,3.96 (active)
CAERRRQAGAAGNASASA [FS-1879],-0.934 (inactive),-0.697 (inactive),-1.89 (inactive)
CALRRRLRKQAGNASASA [FS-362],4.47 (active),6.23 (active),5.78 (active)
CACGKRFKKNAGNASASA [FS-219],1.2,-0.0472 (inactive),1.28
CAWLKRQKRNAGNASASA [FS-318],12.5 (active),12.8 (active),10.3 (active)
CATWHRLRKGAGNASASA [FS-1427],-1.13 (inactive),-0.138 (inactive),-1.3 (inactive)
CAFDQGWGPIAGNASASA [HC393],-0.624 (inactive),-1.32 (inactive),-0.893 (inactive)
CATTPCSGSGAGNASASA [HC1936],-2.04 (inactive),2.2,-0.763 (inactive)
CASTPCSGHLAGNASASA [HC2536],-0.918 (inactive),-1.44 (inactive),-0.11 (inactive)
CATDNRSRKRAGNASASA [FS-1658],-0.57 (inactive),0.304 (inactive),-1.94 (inactive)
CAEVCTSTWVAGNASASA [HC2200],-1.07 (inactive),-0.375 (inactive),0.694 (inactive)
